# In publication PMC12136788:
# Substitutions are numbered along the chain they refer to. In all, about 5,800 sequences were measured (“enrichment r”: median about 0.54, highest 2% from about 16 on). What follows is part of a selection rich in the highest values, with near analogues and random picks from the rest.
# B1: chr9:124811826:124811928:+|3pUTR|ENSG00000185585|msi1|FALSE|unique (ssRNA)
# RNA: GGGAGUUCUACAGUCCGACGAUCAAGAAAUUUUCUAGCCCAACUCCCUGUUUCAUGAAAGAGAAAAGAGGCUCAGAAAAGUUUAGAGAGCAGCUCAGUGUCACACUGGGAGCUGGGCACAGCCGAUCUCCUUCCAGAAGGGUUCAACAGAGGAUUGAGCAUCA
# B2: chr4:110049619:110049852:-|3pUTR|ENSG00000170522|msi1|total|mutant (ssRNA)
# RNA: GGGAGUUCUACAGUCCGACGAUCUUGUUCAAUGUGACAUAACCGUAUUAUAAUUGGUUAAGCCGCUUAAUGAUCCGGCAAACCCGAUGAAAAGAUCCGGGGCUUCCACACUGCACCGAUUACACGCACACCGCCACGCAUACACAACAGAGGAUUGAGCAUCA
# B3: chr4:110049619:110049852:-|3pUTR|ENSG00000170522|msi1|FALSE|unique (ssRNA)
# RNA: GGGAGUUCUACAGUCCGACGAUCUUGUUCAAUGUGACAUAAUAGUAUUAUAAUUGGUUAAGUAGCUUAAUGAUUAGGCAAACUAGAUGAAAAGAUUAGGGGCUUCCACACUGCAUAGAUUACACGCACAUAGCCACGCAUACACAACAGAGGAUUGAGCAUCA
# B4: chr9:14618660:14618761:-|3pUTR|ENSG00000175893|msi1|FALSE|unique (ssRNA)
# RNA: GGGAGUUCUACAGUCCGACGAUCUUAGCUUUCCACAGGGAUUUCUUGAAAUGCUUUUGUUAUUAAACUCAAAAGGCAGUGAUUAGGAUGAAAUAAUUGUACAUAAUUUAUUUUAGUACUGACAGUGUUACAGAUUCUAAUUUACAACAGAGGAUUGAGCAUCA
# B5: chr2:171983412:171983537:+|3pUTR|ENSG00000128708|unk|FALSE|unique (ssRNA)
# RNA: GGGAGUUCUACAGUCCGACGAUCUGAUGACUUUAAUUUUAAAAUCUUGUGACAUUUUGCUUAUACUAAAAGUUAUCUAUCUUUAGUUGAAUAUUUUCUUUUGGAGAGAUUGUAUAUUUUAAAAUACUGUUUAGAGUUUAUGAGCAACAGAGGAUUGAGCAUCA
# B6: chr6:53267885:53267986:-|3pUTR|ENSG00000012660|msi1_unk|total|mutant (ssRNA)
# RNA: GGGAGUUCUACAGUCCGACGAUCUUUAAUGUAAAUCUAACCGUACUUGUAAUUUCUUUCUGCUCCGAAUCUAAAGAUGUGUUCCGAACCUCUUGUUUAAAAAUAACCGACUGCUUAUCAUAAAAUCACAUCUCACACAUUUGACAACAGAGGAUUGAGCAUCA
# B7: chr6:53267885:53267986:-|3pUTR|ENSG00000012660|msi1_unk|FALSE|overlapping (ssRNA)
# RNA: B6 RNA with C40U, C41A, C64U, C65A, C83U, C84A, C106U, C107A
# B8: ENSG00000198589:be:win_4601|CDS|ENSG00000198589|bound_else_gene|NA|bound_elsewhere_windowed (ssRNA)
# RNA: GGGAGUUCUACAGUCCGACGAUCUGGCAGUAGUAUACUUUAUCUCUGUUCUUAUGGUCUCCAAGUACAGAGACAUUUUGGAACCCCAAAAUGAAAGGCAUAGCCAGUCAUGUACAGAAACUGGCAGUGAAAAUGAGAAUGUAUCAACAGAGGAUUGAGCAUCA
# B9: chr4:17843545:17843646:+|3pUTR|ENSG00000109805|msi1|total|mutant (ssRNA)
# RNA: GGGAGUUCUACAGUCCGACGAUCCUGUGCGCUUCCACGUUACUUUGGCCUGUAUUAAAGCAGCCGAGCAGCAUCAGUUAUUACCGUCCAGAAAAAGUGUGCAUCAGUCAGUCACACAGAUUUAUCACAAUCUGAGGUGGGCCUCAACAGAGGAUUGAGCAUCA
# B10: chr8:22006149:22006250:+|3pUTR|ENSG00000130227|msi1|total|mutant (ssRNA)
# RNA: GGGAGUUCUACAGUCCGACGAUCGAAUGUAUGAACUGGAGGAAGUUACUACAGUGGAAGGGUUCUUAAUAACAAGGUCUACCCCGCAUGAAGUAUUUAACAUUCUCCCAUCCCUUAAAAAAUAUACAUUUUUAUAAAAUGAAACAACAGAGGAUUGAGCAUCA
# B11: chr6:145799413:145799514:-|3pUTR|ENSG00000118496|msi1|total|mutant (ssRNA)
# RNA: GGGAGUUCUACAGUCCGACGAUCUUAUCUCACAUACUUACAACUCAACACACAGAGUGACCAUGUGCAGCUUUCUUUUUUGUCCGAUGCCACAUCCGAAGACUCAUCGCAGUGUGUUAUAUGACAGGACAAAGCAAAAACAAACAACAGAGGAUUGAGCAUCA
# B12: chr11:46383557:46383658:+|3pUTR|ENSG00000110492|msi1_unk|FALSE|overlapping (ssRNA)
# RNA: GGGAGUUCUACAGUCCGACGAUCCCACGCCCUCCCUCUCCCAGGCCCGAGAUGUGACCCACCAGUGCCUUCUGUCUGCUCGUUAGCUUUAAUCAAUCAUGCCCUGCCUUGUCCCUCUCACUCCCCAGCCCCACCCCUAAGUGCCAACAGAGGAUUGAGCAUCA
# B13: chr3:10101824:10101929:+|3pUTR|ENSG00000144554|unk|FALSE|unique (ssRNA)
# RNA: GGGAGUUCUACAGUCCGACGAUCAAAAUCUCUGAGUCAUGAUUCUGGACUUUGGGAGCUAGUUUUGAAACUCUGAUUUAUUGUAGAACUUAGGCUUGUACCAAUUUUACAAAUAAAUUCUGUUCUAAGUUCUGCCUCAGUUGCCAACAGAGGAUUGAGCAUCA
# B14: chr20:11926050:11926151:+|3pUTR|ENSG00000132640|msi1|FALSE|unique (ssRNA)
# RNA: GGGAGUUCUACAGUCCGACGAUCAUGAAAUGGAAUGAAGGCUAAUAUGCUUGCUUUAUUUACUUUUGUAAUCUUGGAUUUUGUAGCUUUUAAAACUAGAAACCAUUGUUCUAACAAAGCAGGCAACUUUAUUCUAUAAACACACAACAGAGGAUUGAGCAUCA
# B15: chr4:124666837:124666938:-|3pUTR|ENSG00000151458|msi1|total|mutant (ssRNA)
# RNA: GGGAGUUCUACAGUCCGACGAUCAAUGAUUUCUUGGCAGUUUAAAAAAAAUAUUUUACCGCCGUUCCGGGAGCUGCUUUAAGCCGUUUAAAUCUGGAUUUUCCCAGCCGAAUUCUUCUCAUCUCUGGCUAAACAUGUCAGAACCAACAGAGGAUUGAGCAUCA
# B16: chr10:92030471:92030572:+|3pUTR|ENSG00000095564|unk|total|mutant (ssRNA)
# RNA: GGGAGUUCUACAGUCCGACGAUCUAUUUUUUUAUUAACUAUUUAUUUGCCCGUUCCAUAAACCAGCUCUUUAACACCGCUUACCGUAAUUGAUAUUUUCUCCGAAUAAGUACAGAGCAAUAUAUCAUUAAAGGGCUAUGAAGGCAACAGAGGAUUGAGCAUCA
# B17: chr8:65707876:65707977:+|CDS|ENSG00000066855|unk|FALSE|unique (ssRNA)
# RNA: GGGAGUUCUACAGUCCGACGAUCCCUGCUGCCCUCAUAGCAGAGGCUCUGAAAAAGAAAUUUGCUUAUCGGUAUCGAAGUGAUAGCCAAGAUGAAGUUGAAAAAGGAAUUCCAAAGUCUGAAUCAGAGGCCACCUCAGAGAGACAACAGAGGAUUGAGCAUCA
# B18: chr4:124666837:124666938:-|3pUTR|ENSG00000151458|msi1|FALSE|unique (ssRNA)
# RNA: B15 RNA with C58U, C59A, C61U, C62A, C66U, C67A, C83U, C84A, C107U, C108A
# B19: chr1:235448940:235449205:-|3pUTR|ENSG00000162885|unk|FALSE|unique (ssRNA)
# RNA: GGGAGUUCUACAGUCCGACGAUCAAUAGAGAAUUCCAUUAAAACUAGUCUUAUGACAGAUAUUAACUGUGUUCAGAUUUUAUUAGGCUAGCUAGUUUCUUUCUAUUUAAUAUUUAAAUCUUAUCAUGAAAUGCAGUGAUGAGCCAACAGAGGAUUGAGCAUCA
# B20: chr13:32776882:32776983:+|3pUTR|ENSG00000083642|unk|total|mutant (ssRNA)
# RNA: GGGAGUUCUACAGUCCGACGAUCAAAGUGUUUUGAAUUGUGUCUUAAUCUCUCCAUAUUCAACUAUUCUUCAUUUACAACAACCGUGACACCAGUAAUUAUGAGAGGCUGUCAUAUAUCAAAGCAGCUCAGGUGGGAUCAACACAACAGAGGAUUGAGCAUCA
# B21: chr10:92030471:92030572:+|3pUTR|ENSG00000095564|unk|FALSE|unique (ssRNA)
# RNA: B16 RNA with C50U, C51A, C76U, C77A, C83U, C84A, C101U, C102A
# B22: chr20:11926050:11926151:+|3pUTR|ENSG00000132640|msi1|total|mutant (ssRNA)
# RNA: B14 RNA with U83C, A84C, U96C, A97C
# B23: ENSG00000066933:stop:overlap|stop_codon|ENSG00000066933|stop_codon|NA|stop_codon (ssRNA)
# RNA: GGGAGUUCUACAGUCCGACGAUCAUAGCUCAGAGAAUUUGAAUAUGGAGUCUGAAUAUGCUAUCUCUGAGAAAUCAGAAGCUUAGCCCUUAGCUCCCUGAAGACAGCUGGCAAGUCUGAACCUUCCAGCAAGUUGCGAAAGCACAACAGAGGAUUGAGCAUCA
# B24: ENSG00000107863:be:win_551|CDS|ENSG00000107863|bound_else_gene|NA|bound_elsewhere_windowed (ssRNA)
# RNA: GGGAGUUCUACAGUCCGACGAUCAAGGCAACGAAGCUUAUAGCGGCAAUGCCCGCAAUAUACCUGAACCUCCACCAAUCUGCUAUCCCUGGCUGCCAUCUGCCCCAUCAGCCAUGGCACAGCCAGUUGAAAUAUCUCCUCCUGCAACAGAGGAUUGAGCAUCA
# Biological target: MSI1 full-length (mouse, UniProt Q61474 1-362)
# Sequence (Q61474 whole entry): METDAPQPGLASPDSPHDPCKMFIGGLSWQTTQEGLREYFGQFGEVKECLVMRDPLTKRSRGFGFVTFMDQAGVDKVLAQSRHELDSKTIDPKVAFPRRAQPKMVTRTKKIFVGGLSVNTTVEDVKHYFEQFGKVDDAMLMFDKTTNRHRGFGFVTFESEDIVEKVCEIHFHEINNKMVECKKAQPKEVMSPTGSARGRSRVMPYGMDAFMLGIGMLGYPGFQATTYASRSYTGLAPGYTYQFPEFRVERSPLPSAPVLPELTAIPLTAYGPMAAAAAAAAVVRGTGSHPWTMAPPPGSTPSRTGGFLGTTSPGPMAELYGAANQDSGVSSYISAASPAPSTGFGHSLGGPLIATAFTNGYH
# Test: nsRBNS (natural sequence RNA bind-n-seq); RBNS binding buffer (assumed for nsRBNS): 25 mM Tris pH 7.5, 150 mM KCl, 3 mM MgCl2, 0.01% Triton X-100, 500 ug/ml BSA, 20 U/ml SUPERase-In, 4 C; UNK is unkempt and MSI1 is Musashi-1; names of the RNAs are library labels; protein concentration not given here; high values mean tight binding
row,Binder,binding signal
1,B1,0.831 enrichment R
2,B2,0.468 enrichment R
3,B3,43.1 enrichment R
4,B4,1.51 enrichment R
5,B5,3.32 enrichment R
6,B6,1.15 enrichment R
7,B7,26.6 enrichment R
8,B8,0.339 enrichment R
9,B9,0.782 enrichment R
10,B10,0.38 enrichment R
11,B11,0.363 enrichment R
12,B12,1.31 enrichment R
13,B13,0.376 enrichment R
14,B14,1.07 enrichment R
15,B15,0.225 enrichment R
16,B16,27.9 enrichment R
17,B17,0.29 enrichment R
18,B18,23.2 enrichment R
19,B19,13.3 enrichment R
20,B20,0.958 enrichment R
21,B21,39.5 enrichment R
22,B22,0.37 enrichment R
23,B23,16.9 enrichment R
24,B24,0.51 enrichment R
